This is part of a sample that, as a whole, favours compounds with a hit. Of some 79,000 tested, about 15% had one in any assay. Unmarked numbers belong to inactive results. Activity calls are given as the source filed them. No stated cut-off is given here; in the data, active means growth inhibition above about 70%; inactive means the rest.
Assays:
[1] = NCI Yeast Anticancer Drug Screen. Data for the mlh1 strain (AID 171);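 further: 0% = growth of vehicle-treated control cultures of the same strain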; settings: S. cerevisiae mlh1 strain growth inhibition, hits give high values
How it was run: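 Compounds are applied to a genetically altered yeast strain, and its growth is compared with that of vehicle-treated cultures to give percent inhibition.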

[2] = NCI Yeast Anticancer Drug Screen. Data for the sgs1 strain (AID 173);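 further: 0% = growth of vehicle-only control cultures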; settings: S. cerevisiae sgs1 mutant, hits give high values
How it was run: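 Compounds applied to genetically altered yeast; growth compared with vehicle-treated cultures to give % inhibition.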

[3] = NCI Yeast Anticancer Drug Screen. Data for the mlh1 rad18 strain (AID 175); settings: S. cerevisiae mlh1 rad18 strain growth inhibition, hits give high values
How it was run: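 Cells of a genetically altered yeast strain, deficient in DNA damage repair, were treated with compound. Their growth was then compared with that of vehicle-treated cultures to give inhibition.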

[4] = NCI Yeast Anticancer Drug Screen. Data for the rad18 strain (AID 177); settings: S. cerevisiae rad18 mutant growth inhibition, hits give high values
How it was run: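 Compounds are applied to a repair-deficient yeast strain, and growth is compared with that of vehicle-treated cultures to give percent inhibition.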

[5] = NCI Yeast Anticancer Drug Screen. Data for the rad52 strain (AID 147);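 further: 0% = growth of vehicle-treated control cultures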; settings: S. cerevisiae rad52 mutant growth inhibition, hits give high values
How it was run: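 DNA repair-defective yeast; compound exposure; growth scored against vehicle controls.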

[6] = NCI Yeast Anticancer Drug Screen. Data for the wt1 strain (AID 149);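 further: 0% = growth of vehicle-treated wt1 cultures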; settings: S. cerevisiae wt1 strain (SPY 50644) growth inhibition, hits give high values
How it was run: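 Each compound is tested on wt1 yeast and the loss of growth versus vehicle gives the inhibition value.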

[7] = NCI Yeast Anticancer Drug Screen. Data for the rad50EPP+ strain (AID 151);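 further: 0% = growth of vehicle-treated control cultures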; settings: S. cerevisiae rad50 mutant strain, hits give high values
How it was run: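 rad50EPP+ yeast treated with test compounds. Readout: growth vs vehicle control.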

[8] = NCI Yeast Anticancer Drug Screen. Data for the rad50 strain (AID 155);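 further: 0% = growth of vehicle-only cultures of the same strain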; settings: S. cerevisiae rad50 strain growth inhibition, hits give high values
How it was run: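 Vehicle-treated cultures provide the reference for the growth inhibition reported for compound-exposed, repair-deficient yeast.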

[9] = NCI Yeast Anticancer Drug Screen. Data for the mec2-1 strain (AID 157); settings: S. cerevisiae mec2-1 strain, hits give high values
How it was run: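 Growth inhibition is read against vehicle-treated controls after compound exposure of the mec2-1 yeast strain, which is defective in DNA damage repair or cell cycle control.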

[10] = NCI Yeast Anticancer Drug Screen. Data for the rad14 strain (AID 159);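 further: 0% = growth of vehicle-treated control cultures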; settings: S. cerevisiae rad14 strain growth inhibition, hits give high values
How it was run: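 Inhibition of growth is reported for a repair-deficient yeast mutant following compound treatment, calculated relative to cultures that received vehicle.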

[11] = NCI Yeast Anticancer Drug Screen. Data for the sgs1 mgt1 strain (AID 161);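 further: 0% = growth of cultures given vehicle only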; settings: S. cerevisiae sgs1 mgt1 strain, hits give high values
How it was run: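 Yeast cells carrying a defined DNA-repair defect were exposed to test compounds. Growth inhibition was measured relative to vehicle-treated controls.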

[12] = NCI Yeast Anticancer Drug Screen. Data for the CLN2oe strain (AID 163);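 further: 0% = growth of vehicle-only control cultures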; settings: S. cerevisiae CLN2oe strain, hits give high values
How it was run: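 Compound-treated yeast; growth vs vehicle ctrl = % inhibition. Genetically altered strain (cell-cycle control).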

[13] = NCI Yeast Anticancer Drug Screen. Data for the cln2 rad14 strain (AID 165);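 further: 0% = growth equal to vehicle treated cultures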; settings: S. cerevisiae cln2 rad14 strain, hits give high values
How it was run: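 Growth inhibition, relative to vehicle-treated controls, is the read-out. The test organism is a yeast strain with defined genetic alterations, cln2 rad14.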

[14] = NCI Yeast Anticancer Drug Screen. Data for the bub3 strain (AID 167); settings: S. cerevisiae bub3 mutant strain, hits give high values
How it was run: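 Mutant yeast screening strain plus compound; vehicle-treated cultures serve as the 0% inhibition reference.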

[15] = NCI Yeast Anticancer Drug Screen. Data for the wt2 strain (AID 169); settings: S. cerevisiae wt2 strain growth inhibition, hits give high values
How it was run: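 Compound exposure of yeast; growth compared with vehicle controls; inhibition reported.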

[16] = at 5.0 µM (retest, dose inferred, filed as 0.5)
[17] = at 50.0 µM (retest, dose inferred, filed as 5.0)

With c1ccc2c(c1)C(=NCCCN1CCCCCC1)c1cccn1-2 as the compound, how does the growth inhibition ([1]; at 1.2 µM) read?
Its growth inhibition is -2%.

What about the growth inhibition ([1]; at 3.7 µM) of the same compound?
The growth inhibition was -2%.

What about the growth inhibition ([1]; at 11.0 µM) of the same compound?
The growth inhibition was 0%.

And the growth inhibition ([1]; at 33.0 µM)?
The growth inhibition was 4%.

And the growth inhibition ([1]; at 100.0 µM)?
Its growth inhibition is 96% (active).

And the growth inhibition ([2]; at 1.2 µM)?
Its growth inhibition is -4%.

And the growth inhibition ([2]; at 3.7 µM)?
Its growth inhibition is -2%.

What about the growth inhibition ([2]; at 11.0 µM) of the same compound?
Its growth inhibition is -1%.

What about the growth inhibition ([2]; at 33.0 µM) of the same compound?
Its growth inhibition is 4%.

And the growth inhibition ([2]; at 100.0 µM)?
Its growth inhibition is 96% (active).

What about the growth inhibition [3, 16] of the same compound?
The growth inhibition was -2%.

And the growth inhibition [3, 17]?
Its growth inhibition is -2%.

What about the growth inhibition ([3]; at 50.0 µM) of the same compound?
The growth inhibition was 89.8% (active).

And the growth inhibition ([4]; at 1.2 µM)?
Its growth inhibition is -1%.

And the growth inhibition ([4]; at 3.7 µM)?
Its growth inhibition is 1%.

What about the growth inhibition ([4]; at 11.0 µM) of the same compound?
The growth inhibition was 4%.

What about the growth inhibition ([4]; at 33.0 µM) of the same compound?
The growth inhibition was 1%.

And the growth inhibition ([4]; at 100.0 µM)?
The growth inhibition was 98% (active).

What does the source list for O=Nc1cccnc1N=O?
growth inhibition ([5]; at 1.2 µM): 10%; growth inhibition ([5]; at 3.7 µM): 31%; growth inhibition ([5]; at 11.0 µM): 86% (active); growth inhibition ([5]; at 33.0 µM): 98% (active); growth inhibition ([5]; at 100.0 µM): 98% (active); growth inhibition ([6]; at 1.2 µM): 2%; growth inhibition ([6]; at 3.7 µM): 10%; growth inhibition ([6]; at 11.0 µM): 37%; growth inhibition ([6]; at 33.0 µM): 99% (active); growth inhibition ([6]; at 100.0 µM): 99% (active); growth inhibition ([7]; at 1.2 µM): -33%; growth inhibition ([7]; at 3.7 µM): 14%; growth inhibition ([7]; at 11.0 µM): 64%; growth inhibition ([7]; at 33.0 µM): 97% (active); growth inhibition ([7]; at 100.0 µM): 98% (active); growth inhibition ([8]; at 1.2 µM): 7%; growth inhibition ([8]; at 3.7 µM): 21%; growth inhibition [8, 16]: 66%; growth inhibition ([8]; at 11.0 µM): 52%; growth inhibition ([8]; at 33.0 µM): 98% (active); growth inhibition [8, 17]: 99% (active); growth inhibition ([8]; at 50.0 µM): 99.5% (active); growth inhibition ([8]; at 100.0 µM): 98% (active); growth inhibition ([9]; at 1.2 µM): 7%; growth inhibition ([9]; at 3.7 µM): 28%; growth inhibition [9, 16]: 27%; growth inhibition ([9]; at 11.0 µM): 90% (active); growth inhibition ([9]; at 33.0 µM): 99% (active); growth inhibition [9, 17]: 99% (active); growth inhibition ([9]; at 50.0 µM): 99.4% (active); growth inhibition ([9]; at 100.0 µM): 99% (active); growth inhibition ([10]; at 1.2 µM): 11%; growth inhibition ([10]; at 3.7 µM): 36%; growth inhibition ([10]; at 11.0 µM): 99% (active); growth inhibition ([10]; at 33.0 µM): 99% (active); growth inhibition ([10]; at 100.0 µM): 99% (active); growth inhibition [11, 16]: 81% (active); growth inhibition [11, 17]: 99% (active); growth inhibition ([11]; at 50.0 µM): 99.3% (active); growth inhibition ([12]; at 1.2 µM): 5%; growth inhibition ([12]; at 3.7 µM): 13%; growth inhibition ([12]; at 11.0 µM): 34%; growth inhibition ([12]; at 33.0 µM): 99% (active); growth inhibition ([12]; at 100.0 µM): 98% (active); growth inhibition [13, 16]: 19%; growth inhibition [13, 17]: 99% (active); growth inhibition ([13]; at 50.0 µM): 99.3% (active); growth inhibition ([14]; at 1.2 µM): 9%; growth inhibition ([14]; at 3.7 µM): 31%; growth inhibition [14, 16]: 76% (active); growth inhibition ([14]; at 11.0 µM): 86% (active); growth inhibition ([14]; at 33.0 µM): 98% (active); growth inhibition [14, 17]: 99% (active); growth inhibition ([14]; at 50.0 µM): 99.5% (active); growth inhibition ([14]; at 100.0 µM): 98% (active); growth inhibition ([15]; at 1.2 µM): 2%; growth inhibition ([15]; at 3.7 µM): 16%; growth inhibition ([15]; at 11.0 µM): 59%; growth inhibition ([15]; at 33.0 µM): 99% (active); growth inhibition ([15]; at 100.0 µM): 99% (active); growth inhibition ([1]; at 1.2 µM): 5%; growth inhibition ([1]; at 3.7 µM): 21%; growth inhibition ([1]; at 11.0 µM): 83% (active); growth inhibition ([1]; at 33.0 µM): 98% (active); growth inhibition ([1]; at 100.0 µM): 99% (active); growth inhibition ([2]; at 1.2 µM): 18%; growth inhibition ([2]; at 3.7 µM): 63%; growth inhibition ([2]; at 11.0 µM): 97% (active); growth inhibition ([2]; at 33.0 µM): 99% (active); growth inhibition ([2]; at 100.0 µM): 99% (active); growth inhibition [3, 16]: 94% (active); growth inhibition [3, 17]: 99% (active); growth inhibition ([3]; at 50.0 µM): 99.6% (active)

— PubChem BioAssay (NCI)
